Only a selection was taken, and hits are over-represented in it overall.
PRC2 inh: inhibitors of human EZH2/PRC2 methyltransferase; Q15910; PRC2 H3K27 methylation, DELFIA TRF, 1 h; inhibition, % at 12.5 µM; hit rate 0.35% among 57,000;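 active = mean inhibition of replicates at least 50% and every single replicate also reaching 50%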;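 also: dimethyl H3K27 on biotinylated H3 21-44 peptide detected by antibody; plate controls were median neutral control wells for no effect and median positive control wells for full effect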
Target sequence (Q15910 whole entry, looked up): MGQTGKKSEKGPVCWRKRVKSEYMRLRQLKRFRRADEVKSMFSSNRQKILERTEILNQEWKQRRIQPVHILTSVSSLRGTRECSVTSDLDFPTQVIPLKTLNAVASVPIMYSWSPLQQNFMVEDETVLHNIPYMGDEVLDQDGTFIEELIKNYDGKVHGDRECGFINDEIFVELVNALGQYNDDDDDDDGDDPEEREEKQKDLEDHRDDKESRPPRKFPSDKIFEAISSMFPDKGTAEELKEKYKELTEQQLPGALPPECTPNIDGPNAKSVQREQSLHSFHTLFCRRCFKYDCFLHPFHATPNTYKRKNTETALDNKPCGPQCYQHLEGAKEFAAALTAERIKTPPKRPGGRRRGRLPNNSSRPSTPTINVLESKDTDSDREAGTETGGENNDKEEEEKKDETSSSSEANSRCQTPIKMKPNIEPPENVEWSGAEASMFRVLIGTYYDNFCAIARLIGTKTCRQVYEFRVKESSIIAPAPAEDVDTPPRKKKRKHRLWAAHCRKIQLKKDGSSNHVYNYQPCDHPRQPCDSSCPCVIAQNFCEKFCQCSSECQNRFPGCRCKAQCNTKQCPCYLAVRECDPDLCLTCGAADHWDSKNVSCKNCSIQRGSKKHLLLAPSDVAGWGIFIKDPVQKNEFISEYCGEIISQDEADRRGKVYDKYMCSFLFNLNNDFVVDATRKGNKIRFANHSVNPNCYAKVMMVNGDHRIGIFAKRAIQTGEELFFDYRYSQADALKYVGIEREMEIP
* = called active by the depositor.

SMILES	PRC2 inh
C[C@@H]1CN([C@H](C)CO)S(=O)(=O)c2ccc(/C=C/c3ccccc3)cc2O[C@@H]1CN(C)Cc1ccc(C(=O)O)cc1	19
CSc1nnc(-c2cc(Cl)ccc2NC(C)=O)c(=O)[nH]1	-16
COCC(=O)Nc1ccc2c(c1)OC[C@@H](C)N(C(=O)c1cccnc1)C[C@H](C)[C@@H](OC)CN(C)C2=O	17
C[C@@H]1O[C@@H](O[C@@H]2[C@@H](O)[C@H](Oc3cc(O)c4c(c3)OC(c3ccc(O)cc3)CC4=O)O[C@H](COC3OCC(O)C(O)C3O)[C@H]2O)[C@H](O)[C@H](O)[C@H]1O (some centres not stated)	-14
C[C@@H]1O[C@@H](O[C@@H]2[C@@H](O)[C@H](Oc3c(-c4ccc(O)cc4)oc4cc(O)cc(O)c4c3=O)O[C@H](CO)[C@H]2O)[C@H](O)[C@H](O)[C@H]1O	59*
O=C(N/N=C/c1ccc(I)cc1)c1ccccn1	-34
O=C(CSc1nnc(-c2cccs2)n1-c1ccc(F)cc1)Nc1ccc(Cl)c(Cl)c1	-6
Cc1ccc(NC(=O)COc2ccc(C(=O)Nc3cccc(C)c3C)cc2)cc1	-10
C/C=C/[C@@H](CCn1cc(CCO)nn1)[Si](C)(C)c1ccc(OC)cc1	13
C[C@H](CO)N1C[C@H](C)[C@@H](CN(C)Cc2ccccc2)Oc2cc(/C=C/c3ccccc3)ccc2S1(=O)=O	-1
C[C@@H]1CN([C@H](C)CO)C(=O)CCCn2nncc2CO[C@@H]1CN(C)Cc1cccc2c1OCCCO2	-3
O=C(Nc1ccc(Br)cc1)C1CN(S(=O)(=O)c2ccccc2)CCN1S(=O)(=O)c1ccccc1 (configuration not stated)	0
CCOc1cc(/C=C2\SC(=S)NC2=O)cc(Cl)c1OC(=O)c1ccc(OC)cc1	67*
Cc1cc(C)nc(SCC(=O)c2ccc(Oc3ccccc3)cc2)n1	57*
CC1(C)CC[C@]2(C(=O)O[C@@H]3O[C@H](CO)[C@@H](O)[C@H](O)[C@H]3O)CC[C@]3(C)C(=CCC4[C@@]5(C)CC[C@H](O[C@@H]6O[C@H](C(=O)O)[C@@H](O[C@@H]7O[C@H](CO)[C@@H](O)[C@H](O)[C@H]7O)[C@H](O)[C@H]6O[C@@H]6O[C@H](CO)[C@@H](O)[C@H](O)[C@H]6O)C(C)(C)C5CC[C@]43C)C2C1 (some centres not stated)	11
C[C@H]1CN([C@@H](C)CO)S(=O)(=O)c2ccc(C#CCN(C)C)cc2O[C@@H]1CN(C)C	22
Cc1c(CCC(=O)O)c(=O)oc2cc(OCC(=O)O)ccc12	-22
COc1cc(/C=C/c2ccc(OC)cc2OC)cc(OC)c1	51*
Cc1ccccc1Cn1nc(C)c(NC(=O)C2CC(c3cccc(Br)c3)=NO2)c1C (configuration not stated)	2
COC(=O)CCCCCCC(=O)N/N=C/c1ccccc1	22
Cc1ccc([N+](=O)[O-])c(OCCCSc2ncccn2)c1	16
O=C1O[C@@H](c2ccccc2)[C@@H](c2ccccc2)N2[C@@H](c3ccc(OCCO)cc3)[C@]3(C(=O)Nc4ccccc43)[C@@H](C(=O)N3CCN(c4ncccn4)CC3)[C@H]12	-15
CC1(C)CC[C@]2(C(=O)O)CC[C@]3(C)C(=CCC4[C@@]5(C)C[C@@H](O)[C@H](O)[C@@](C)(CO)C5CC[C@]43C)[C@@H]2[C@@H]1O (some centres not stated)	55*
COc1cc(/C=C/c2cc(O)cc(O[C@@H]3O[C@H](CO)[C@@H](O)[C@H](O)[C@H]3O)c2)ccc1O[C@@H]1O[C@H](CO)[C@@H](O)[C@H](O)[C@H]1O	28
CC(Sc1nc(-c2ccccc2)c(C#N)c(=O)[nH]1)C(=O)Nc1cccc(Cl)c1 (configuration not stated)	63*
SMILES	PRC2 inh
NCCCCCCNS(=O)(=O)c1cccc2c(Cl)cccc12	-11
CN(C)Cc1cn(CC[C@@H]2CC[C@@H](NS(=O)(=O)c3ccccc3)[C@H](CO)O2)nn1	-7
C/C=C/c1ccc(OCCCN2C(=O)NC(C)(C)C2=O)c(OC)c1	-20
C[C@@H]1CN([C@H](C)CO)C(=O)c2cccc(NC(=O)C3CCOCC3)c2O[C@H]1CN(C)Cc1ccc(C(F)(F)F)cc1	-3
COC(=O)c1ccc(C2C(Oc3ccc(OC)cc3)C(=O)N2Cc2ccc(F)cc2)cc1 (configuration not stated)	51*
O=C(C[C@H]1C[C@H]2c3cc(NC(=O)c4cccnc4)ccc3O[C@H]2[C@@H](CO)O1)NCc1ccccc1F	2
N#Cc1c(-c2ccccc2)nc(SCC(=O)N(c2ccccc2)c2ccccc2)[nH]c1=O	52*
COc1cc([C@H]2OC[C@H]3[C@@H]2CO[C@H]3c2ccc(OC)c(OC)c2)ccc1O	9
O=C(NO)c1ccc(C(=O)N/N=C/c2ccccc2C(=O)O)cc1	5
C[C@H](CO)N1C[C@H](C)[C@@H](CN(C)Cc2ccccc2)Oc2ccc(NS(=O)(=O)c3cccs3)cc2C1=O	8
COC(=O)[C@H](Cc1ccccc1)N1C(=O)O[C@H](Cc2ccccc2)[C@@H]1/C=C/C1CC1	56*
CCCNC(=O)Nc1ccc2c(c1)C(=O)N(C)C[C@H](OC)[C@@H](C)CN[C@H](C)CO2	1
COc1ccc(S(=O)(=O)N(C)C[C@@H]2Oc3cc(-c4cccc(F)c4)ccc3S(=O)(=O)N([C@H](C)CO)C[C@H]2C)cc1	-2
C/C=C/[C@H](CC(=O)N(CCO)Cc1ccccc1)[Si](C)(C)c1ccc(OC)cc1	58*
COc1ccc(NC(=O)N(C)C[C@H]2Oc3ccc(NC(=O)Cc4ccccc4)cc3C(=O)N([C@@H](C)CO)C[C@H]2C)cc1	-1
C[C@@H]1O[C@@H](O[C@H]2[C@H](Oc3cc(O)c4c(=O)cc(-c5ccc(O)cc5)oc4c3)O[C@H](CO)[C@@H](O)[C@@H]2O)[C@H](O)[C@H](O)[C@H]1O	-5
CO[C@H]1CN(C)C(=O)c2cc(NC(=O)Nc3ccc4c(c3)OCO4)ccc2OC[C@H](C)NC[C@H]1C	-31
C[C@H]1CN([C@@H](C)CO)C(=O)c2cc(NS(=O)(=O)c3cccs3)ccc2O[C@@H]1CN(C)Cc1ccccc1	3

High-throughput results as filed in PubChem.
